From PubChem BioAssay
Records with an inconclusive call do not appear. Activity calls are given as the source filed them.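 The calls were made as follows, unless noted: active = GFP signal, as percent of the solvent control, above the screen mean plus 3 SD, about 149; inconclusive = no reading because the compound's own fluorescence upset strain identification; inactive = the rest.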

Columns and labels:
[1] = yeast TOR pathway RPL19A-GFP modulators, primary screen, cell-based, S. cerevisiae, multiplex flow cytometry (AID 1862; in the data active = percent of DMSO control GFP below about 86%;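 also: lower values mimic rapamycin by blocking the RPL19A rise seen in DMSO cells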); conditions: S. cerevisiae RPL19A-GFP strain, flow cytometry fluorescence, 3 h; at 10 µM; stronger effect = lower value
[2] = modulators of MEP2-GFP levels in yeast, primary screen, S. cerevisiae, multiplex flow cytometry (AID 1867;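 active = GFP response, as percent of the DMSO control, above the screen-wide mean plus 3 SD, about 139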;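 also: median GFP channel fluorescence of barcode-gated MEP2-GFP cells measured by flow cytometry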); conditions: S. cerevisiae MEP2-GFP strain, 3 h, at 10 µM, stronger effect = higher value, 100% means same as DMSO wells
[3] = modulators of CIT2-GFP expression in yeast, primary screen, S. cerevisiae, GFP fusion, multiplex flow cytometry (AID 1870;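 active = percent response above a set limit, the screen-wide mean plus 3 SD, cut at about 130% in these data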;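 also: barcoded CIT2-GFP strain pooled with four other GFP strains with rapamycin as positive control; median GFP fluorescence per well over plate mean of DMSO wells so 100% = DMSO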); conditions: 3 h, at 10 µM, stronger effect = higher value
[4] = modulators of LAP4-GFP expression in yeast, primary screen, S. cerevisiae, multiplex flow cytometry (AID 1873); conditions: 3 h, at 10 µM, stronger effect = higher value
[5] = modulators of AGP1-GFP expression in yeast TOR pathway, primary screen, cell-based, multiplex flow cytometry, S. cerevisiae (AID 1887;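 active = GFP signal above the screen-wide mean plus 3 SD, that is over about 124.5% of the solvent control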;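 also: AGP1-GFP fusion strain of S. cerevisiae within a five-strain barcoded multiplex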); conditions: 3 h, at 10 µM, stronger effect = higher value
[6] = inhibitors of CD8+ T cell-vesicle binding, pilot screen, LFA-1/ICAM-1 modulator project, MLPCN validation set, flow cytometry (AID 2523;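 active = response below a set limit, under 55% cells CD8-positive and vesicle-bound, and CD8 cells' 90th-percentile brightness under 279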;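 as to vesicle binding response: mean PE anti-B7-1 fluorescence of CD8+ cells relative to row control; 100% = QL9-loaded vesicles with DMSO vehicle in the same plate row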); conditions: 2C mouse CD8+ T cells, at 7 µM, stronger effect = lower value; double positive events: measured here: CD8+/vesicle+ event percentage
[7] = target: Integrin beta-1 (Homo sapiens) + Integrin alpha-4 (Homo sapiens) (UniProt P13612+P05556); test: inhibition of HUTS-21 binding to VLA-4, pilot screen, VLA-4 allosteric modulator project, U937 cells, HUTS-21 mAb, flow cytometry, validation set (AID 2674;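 active = inhibition above 50%, about 3 SD of the validation set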;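 also: antibody binding induced by the VLA-4 ligand LDV present at three times its Kd; 0% = LDV ligand with antibody and no compound and 100% = antibody without LDV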); conditions: HUTS-21 LIBS mAb binding, at 6.7 µM, stronger effect = higher value, binding induced by LDV ligand
Integrin beta-1 (Homo sapiens) + Integrin alpha-4 (Homo sapiens), sequence (P05556 whole entry, looked up): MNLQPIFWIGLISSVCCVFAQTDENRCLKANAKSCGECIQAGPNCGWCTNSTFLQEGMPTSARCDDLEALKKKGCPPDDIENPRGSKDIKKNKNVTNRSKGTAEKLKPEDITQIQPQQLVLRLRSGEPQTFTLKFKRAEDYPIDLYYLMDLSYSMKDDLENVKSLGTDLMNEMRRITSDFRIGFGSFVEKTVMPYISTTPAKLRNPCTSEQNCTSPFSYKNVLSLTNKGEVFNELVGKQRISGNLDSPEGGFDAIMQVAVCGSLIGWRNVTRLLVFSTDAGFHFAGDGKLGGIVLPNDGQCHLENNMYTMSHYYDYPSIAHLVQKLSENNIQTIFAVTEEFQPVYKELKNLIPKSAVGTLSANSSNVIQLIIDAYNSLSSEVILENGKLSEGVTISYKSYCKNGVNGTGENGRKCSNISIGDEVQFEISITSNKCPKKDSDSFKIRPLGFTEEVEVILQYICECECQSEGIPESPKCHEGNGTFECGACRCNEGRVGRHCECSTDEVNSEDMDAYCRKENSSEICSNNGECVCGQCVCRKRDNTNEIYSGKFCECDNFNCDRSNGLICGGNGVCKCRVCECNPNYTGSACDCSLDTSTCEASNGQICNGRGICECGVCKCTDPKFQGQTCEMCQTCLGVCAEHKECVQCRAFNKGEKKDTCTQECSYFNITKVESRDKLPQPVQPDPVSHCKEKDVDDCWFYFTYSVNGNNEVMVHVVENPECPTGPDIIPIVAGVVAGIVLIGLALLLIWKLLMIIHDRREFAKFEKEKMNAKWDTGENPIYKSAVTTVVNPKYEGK
Integrin beta-1 (Homo sapiens) + Integrin alpha-4 (Homo sapiens), sequence (P13612 whole entry, looked up): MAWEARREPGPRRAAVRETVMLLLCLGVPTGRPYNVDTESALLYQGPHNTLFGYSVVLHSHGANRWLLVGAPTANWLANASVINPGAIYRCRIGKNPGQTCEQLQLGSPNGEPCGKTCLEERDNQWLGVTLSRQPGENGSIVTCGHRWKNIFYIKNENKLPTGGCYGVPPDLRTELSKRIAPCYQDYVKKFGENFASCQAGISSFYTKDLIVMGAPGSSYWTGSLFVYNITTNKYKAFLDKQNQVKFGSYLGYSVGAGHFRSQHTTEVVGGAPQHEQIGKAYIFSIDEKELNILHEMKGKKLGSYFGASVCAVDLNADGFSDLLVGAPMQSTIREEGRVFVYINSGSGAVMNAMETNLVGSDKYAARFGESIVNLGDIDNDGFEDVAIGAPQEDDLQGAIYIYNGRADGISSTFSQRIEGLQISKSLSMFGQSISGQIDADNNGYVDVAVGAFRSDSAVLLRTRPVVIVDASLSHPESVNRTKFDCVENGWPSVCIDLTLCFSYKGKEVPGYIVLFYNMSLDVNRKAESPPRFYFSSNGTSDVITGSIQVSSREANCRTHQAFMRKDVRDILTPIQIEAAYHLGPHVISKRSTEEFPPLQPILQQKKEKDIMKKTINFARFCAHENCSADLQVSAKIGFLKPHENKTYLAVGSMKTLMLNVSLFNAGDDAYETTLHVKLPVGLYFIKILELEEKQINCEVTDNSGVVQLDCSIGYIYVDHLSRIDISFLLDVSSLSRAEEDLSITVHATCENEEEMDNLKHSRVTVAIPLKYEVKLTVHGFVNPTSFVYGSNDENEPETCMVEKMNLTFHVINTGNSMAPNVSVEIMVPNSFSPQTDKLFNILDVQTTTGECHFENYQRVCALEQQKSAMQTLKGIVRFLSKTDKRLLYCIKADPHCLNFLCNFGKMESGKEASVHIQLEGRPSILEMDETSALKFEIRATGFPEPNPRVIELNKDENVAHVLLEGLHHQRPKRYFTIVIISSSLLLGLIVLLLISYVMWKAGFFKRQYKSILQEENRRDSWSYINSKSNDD

[8] = superoxide lowering in aged yeast cells, pilot screen, validation compound set (AID 2706;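 active = superoxide response below 65% of plate, a cut near 3 SD across the whole screen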;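 also: yeast exposed to compound for one week at 30 degrees C before staining; 100% = mean of all compound wells on the same plate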); conditions: S. cerevisiae aging, superoxide DHE fluorescence; at 10 µM; stronger effect = lower value
[9] = target: Beta-adrenergic receptor kinase 1 (Homo sapiens) (UniProt P25098); test: GRK2 binders displacing RNA aptamer, biochemical, validation, human GRK2, bead flow cytometry (AID 488806;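 active = aptamer binding inhibition above 30%, about 3 SD of noise from non-fluorescent compounds; inactive = inhibition at or below 30%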); conditions: bead-bound GRK2, FAM-aptamer displacement, at 10 µM, stronger effect = higher value
Beta-adrenergic receptor kinase 1 (Homo sapiens), sequence (P25098 whole entry, looked up): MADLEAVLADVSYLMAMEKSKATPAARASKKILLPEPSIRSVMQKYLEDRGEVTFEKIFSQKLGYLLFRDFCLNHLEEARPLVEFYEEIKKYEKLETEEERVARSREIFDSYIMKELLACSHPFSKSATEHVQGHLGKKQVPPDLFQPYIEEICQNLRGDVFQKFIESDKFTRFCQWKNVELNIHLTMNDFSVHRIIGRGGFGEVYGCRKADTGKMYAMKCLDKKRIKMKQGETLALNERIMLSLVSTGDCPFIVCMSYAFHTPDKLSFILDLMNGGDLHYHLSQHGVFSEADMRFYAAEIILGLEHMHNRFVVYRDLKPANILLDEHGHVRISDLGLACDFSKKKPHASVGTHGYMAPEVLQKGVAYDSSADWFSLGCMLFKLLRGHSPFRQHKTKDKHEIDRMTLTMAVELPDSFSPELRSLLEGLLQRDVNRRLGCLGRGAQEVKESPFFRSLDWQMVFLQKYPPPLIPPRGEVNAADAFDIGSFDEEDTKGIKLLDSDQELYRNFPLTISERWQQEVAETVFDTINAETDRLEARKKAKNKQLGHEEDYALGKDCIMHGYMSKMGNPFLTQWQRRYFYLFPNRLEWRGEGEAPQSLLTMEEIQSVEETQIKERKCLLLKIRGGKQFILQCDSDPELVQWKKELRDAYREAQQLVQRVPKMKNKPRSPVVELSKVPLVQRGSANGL

[10] = target: Beta-2 adrenergic receptor (Homo sapiens) (UniProt P07550); test: beta2AR agonists driving receptor internalization, pilot screen, cell-based, FAP fluorogen, flow cytometry, validation set (AID 504459;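 active = percent response above 42, roughly 3 SD of non-fluorescent test compounds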;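 also: agonist-driven loss of surface beta2AR via internalization measured by FAP dye flow cytometry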); conditions: Am2.2-beta2AR cells, FAP surface receptor flow cytometry; at 10 µM; stronger effect = higher value
Beta-2 adrenergic receptor (Homo sapiens), sequence (P07550 whole entry, looked up): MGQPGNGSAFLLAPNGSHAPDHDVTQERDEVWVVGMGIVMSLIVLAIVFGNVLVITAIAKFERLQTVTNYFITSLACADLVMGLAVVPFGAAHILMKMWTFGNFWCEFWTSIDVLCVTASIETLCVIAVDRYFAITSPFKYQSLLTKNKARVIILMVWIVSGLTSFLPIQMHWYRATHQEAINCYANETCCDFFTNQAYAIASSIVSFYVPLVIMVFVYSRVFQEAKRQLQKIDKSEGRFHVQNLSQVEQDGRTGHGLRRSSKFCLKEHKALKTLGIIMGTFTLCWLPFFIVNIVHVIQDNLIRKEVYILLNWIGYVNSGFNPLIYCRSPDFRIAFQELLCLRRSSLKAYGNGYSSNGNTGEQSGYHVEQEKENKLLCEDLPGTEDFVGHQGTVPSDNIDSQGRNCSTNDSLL

[11] = target: AP-2 complex subunit beta (Homo sapiens) (UniProt P63010); test: inhibitors of arrestin peptide binding to AP2, pilot screen, biochemical, validation set, GST-AP2 beads, flow cytometry (AID 504541;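 active = inhibition above 54%, about 3 SD of non-fluorescent compounds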;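 also: AP2 carries R879A mutation and is captured from E. coli lysate; bead-bound FITC arrestin peptide fluorescence measuring arrestin peptide binding to AP2; 0% = DMSO wells and 100% = excess unlabeled arrestin peptide control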); conditions: FITC arrestin peptide, at 10 µM, stronger effect = higher value, AP2 beta2 appendage fragment, R879A mutant
AP-2 complex subunit beta (Homo sapiens), sequence (P63010 whole entry, looked up, the tested form may be a part, one chain of several): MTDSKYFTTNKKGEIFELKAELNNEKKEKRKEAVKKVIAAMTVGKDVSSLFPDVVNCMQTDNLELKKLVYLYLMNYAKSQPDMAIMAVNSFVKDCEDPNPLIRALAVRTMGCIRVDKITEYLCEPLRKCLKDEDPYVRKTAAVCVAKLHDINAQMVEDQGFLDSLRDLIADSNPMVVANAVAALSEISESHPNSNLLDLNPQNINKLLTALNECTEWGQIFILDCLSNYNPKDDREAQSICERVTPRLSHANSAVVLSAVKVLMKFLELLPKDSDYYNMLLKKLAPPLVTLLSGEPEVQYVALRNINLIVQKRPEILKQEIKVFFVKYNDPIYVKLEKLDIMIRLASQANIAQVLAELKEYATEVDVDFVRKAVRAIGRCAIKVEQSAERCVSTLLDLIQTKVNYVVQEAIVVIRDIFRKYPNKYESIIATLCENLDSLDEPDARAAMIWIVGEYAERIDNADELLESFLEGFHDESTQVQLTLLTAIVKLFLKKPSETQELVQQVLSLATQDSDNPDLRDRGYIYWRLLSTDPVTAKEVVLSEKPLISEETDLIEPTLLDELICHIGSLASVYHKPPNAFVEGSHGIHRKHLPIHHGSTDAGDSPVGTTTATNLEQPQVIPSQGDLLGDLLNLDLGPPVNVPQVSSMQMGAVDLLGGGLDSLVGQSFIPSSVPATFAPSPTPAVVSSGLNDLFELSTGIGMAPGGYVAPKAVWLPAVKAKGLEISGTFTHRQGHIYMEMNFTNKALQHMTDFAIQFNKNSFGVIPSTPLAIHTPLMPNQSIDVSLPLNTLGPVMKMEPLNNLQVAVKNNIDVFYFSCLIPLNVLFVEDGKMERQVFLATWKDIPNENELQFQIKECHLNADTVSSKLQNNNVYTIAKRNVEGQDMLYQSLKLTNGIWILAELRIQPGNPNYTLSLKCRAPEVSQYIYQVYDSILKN

[12] = yeast V-ATPase proton transport modulators, S. cerevisiae, pHLuorin, HTS validation (AID 504600; in the data active = response above about 15%;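 also: plate controls were DMSO for no effect and reference compound for full effect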); conditions: S. cerevisiae pHLuorin cytosolic pH, at 10 µM, stronger effect = higher value
[13] = system: anti-desmoglein-3 scFv antibody binding to human DSG3; test: inhibitors of anti-DSG3 scFv binding to DSG3, pilot screen, biochemical, validation compound set, bead-based, flow cytometry (AID 588368;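 active = binding below the plate cutoff, the plate median minus 3 SD, with a reading above zero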;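 also: signal is the median channel fluorescence of bead-bound GFP antibody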); conditions: Protein G beads, DSG3-Fc, scFv-GFP binding, at 10 µM, stronger effect = lower value
[14] = inhibitors of fungal efflux pumps CDR1, CDR2, MDR1, pilot screen, validation compound set, multiplex, phenotypic (AID 588506;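 active = efflux inhibition above 0.42, the validation set average plus 4 SD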;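 also: Nile Red retained in cells so higher fluorescence means more efflux inhibition; 0 = negative control wells and 1 = enniatin B 25 µM full block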); conditions: S. cerevisiae pump-expressing triplex, Nile Red efflux flow cytometry; at 10 µM; stronger effect = higher value; the pumps come from Candida albicans
[15] = target: ATP-binding cassette sub-family B member 6 (Homo sapiens) (UniProt Q9NP58); test: ABCB6 transporter inhibitors, pilot screen, K562-ABCB6 cells, flow cytometry, validation set (AID 588550;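 active = inhibition above the screen-wide mean plus 3 SD, about 51%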;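 also: 0% = DMSO wells and 100% = benzethonium chloride 70 µM positive control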); conditions: K562-ABCB6 porphyrin accumulation, 1 h, at 10 µM, stronger effect = higher value
ATP-binding cassette sub-family B member 6 (Homo sapiens), sequence (Q9NP58 whole entry, looked up): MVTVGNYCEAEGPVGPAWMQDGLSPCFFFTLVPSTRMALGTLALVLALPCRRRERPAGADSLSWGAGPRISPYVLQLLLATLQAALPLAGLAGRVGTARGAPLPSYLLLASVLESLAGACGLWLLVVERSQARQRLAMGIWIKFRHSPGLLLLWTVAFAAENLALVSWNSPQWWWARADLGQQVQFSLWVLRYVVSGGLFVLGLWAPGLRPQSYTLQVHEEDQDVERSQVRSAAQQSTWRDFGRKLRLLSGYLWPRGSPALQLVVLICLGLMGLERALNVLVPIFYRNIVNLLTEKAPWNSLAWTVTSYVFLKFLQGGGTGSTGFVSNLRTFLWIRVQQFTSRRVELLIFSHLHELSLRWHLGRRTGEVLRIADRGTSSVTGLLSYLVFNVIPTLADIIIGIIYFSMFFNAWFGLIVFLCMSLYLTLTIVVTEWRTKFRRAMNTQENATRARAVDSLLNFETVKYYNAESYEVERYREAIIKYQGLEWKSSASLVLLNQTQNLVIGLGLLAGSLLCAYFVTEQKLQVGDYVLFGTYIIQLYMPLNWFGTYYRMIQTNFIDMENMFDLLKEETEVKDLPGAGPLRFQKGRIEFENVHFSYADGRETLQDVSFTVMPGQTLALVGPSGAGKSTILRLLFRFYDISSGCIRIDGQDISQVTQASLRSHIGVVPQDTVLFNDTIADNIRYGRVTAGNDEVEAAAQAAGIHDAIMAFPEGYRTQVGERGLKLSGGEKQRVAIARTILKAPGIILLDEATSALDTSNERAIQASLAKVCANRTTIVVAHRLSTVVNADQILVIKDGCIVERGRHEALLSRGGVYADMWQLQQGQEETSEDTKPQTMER

[16] = promoters of myeloid differentiation in arrested cells, primary screen, cell-based, GFP/MAC1 double positive, flow cytometry, validation set (AID 588685;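 active = differentiation response of at least 50%, scaled between solvent and reference control, from cells with both markers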;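 also: compound exposure lasts four days before antibody staining and flow analysis; 0% = DMSO wells and 100% = 5 µM fulvestrant positive control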); conditions: ER-HoxA9 marrow cells, stronger effect = higher value, normalized: vehicle 0, fulvestrant 100

Row | SMILES | percent of DMSO control GFP [1] | GFP response vs DMSO [2] | percent response of DMSO control [3] | GFP response vs DMSO [4] | GFP response, % of DMSO [5] | double positive events [6] | vesicle binding response [6] | inhibition [7] | superoxide response (% of plate) [8] | aptamer binding inhibition [9] | response [10] | inhibition [11] | response [12] | binding (% of control) [13] | efflux inhibition (fraction of control) [14] | inhibition [15] | differentiation response [16]
1 | Cc1cc(C)c(NC(=O)NC(=O)C(Cl)(Cl)Cl)c(C)c1 | 103% (inactive) | 97.2% (inactive) | 101% (inactive) | 90.7% (inactive) | 94.2% (inactive) | 62.2% | 464% (inactive) | 13% (inactive) | 97.8% (inactive) | 4% (inactive) | -6.36% (inactive) | -8.2% (inactive) | 13.6% (inactive) | 96.9% (inactive) | -0.04 (inactive) | -19% (inactive) | 0.24% (inactive)
2 | O=C1c2ccccc2C(=O)N1/N=C/c1ccc(Oc2ccc([N+](=O)[O-])cn2)cc1 | 103% (inactive) | 107% (inactive) | 115% (inactive) | 92% (inactive) | 107% (inactive) | 56.2% | 38.7% (inactive) | 12% (inactive) | 106% (inactive) | 0% (inactive) | -4.65% (inactive) | 2.91% (inactive) | -3.15% (inactive) | 92.5% (inactive) | -0.01 (inactive) | -7% (inactive) | -7.57% (inactive)
3 | CC(C)(C)OC(=O)N1CC(O)CC1C(=O)OCC(=O)c1ccc(Cl)cc1 (stereo not drawn) | 105% (inactive) | 98.3% (inactive) | 113% (inactive) | 90.7% (inactive) | 105% (inactive) | 61.3% | 222% (inactive) | 2.66% (inactive) | 105% (inactive) | 0% (inactive) | -16.2% (inactive) | -13.3% (inactive) | 2.73% (inactive) | 98.2% (inactive) | 0.14 (inactive) | -6% (inactive) | 8.06% (inactive)
4 | CCCCCC(O)c1cccc(OCc2ccc3ccccc3n2)c1 (stereo not drawn) | 101% (inactive) | 97.6% (inactive) | 99% (inactive) | 130% (inactive) | 109% (inactive) | 65.2% | 227% (inactive) | 22.7% (inactive) | 110% (inactive) | 2% (inactive) | -42.6% (inactive) | 6.94% (inactive) | 1.82% (inactive) | 92.4% (inactive) | 0.04 (inactive) | 5% (inactive) | -8.93% (inactive)
5 | COc1cc(COc2ccc3c(C)c(Cc4ccccc4)c(=O)oc3c2)cc(OC)c1OC | 102% (inactive) | 103% (inactive) | 122% (inactive) | 94% (inactive) | 98.9% (inactive) | 55% | 38.9% (inactive) | 5.77% (inactive) | 117% (inactive) | 3% (inactive) | 5.22% (inactive) | 3.79% (inactive) | -1.95% (inactive) | 97.2% (inactive) | 0.08 (inactive) | -5% (inactive) | 3.18% (inactive)
6 | O=C1CCc2cc(OCCCCc3nnnn3C3CCCCC3)ccc2N1 | 92.4% (inactive) | 136% (inactive) | 101% (inactive) | 85.3% (inactive) | 92.2% (inactive) | 67% | 194% (inactive) | -5.18% (inactive) | 102% (inactive) | 6% (inactive) | -6.49% (inactive) | -4.26% (inactive) | -1.32% (inactive) | 96.9% (inactive) | -0.09 (inactive) | 11% (inactive) | 8.19% (inactive)
7 | C[C@H]([C@@H](N)C(=O)N[C@@H](C(=O)O)[C@@H]1O[C@H](n2ccc(=O)[nH]c2=O)[C@@H](O)[C@H]1O)[C@@H](O)c1ccc(O)cn1 | 91.5% (inactive) | 130% (inactive) | 93.9% (inactive) | 82.5% (inactive) | 84.5% (inactive) | 59.1% | 184% (inactive) | -9.06% (inactive) | 117% (inactive) | 7% (inactive) | -4.72% (inactive) | 5.36% (inactive) | 2.7% (inactive) | 104% (inactive) | -0.06 (inactive) | 9% (inactive) | 4.09% (inactive)
8 | c1cnc(N2CCN(Cc3ccc4c(c3)OCO4)CC2)nc1 | 101% (inactive) | 101% (inactive) | 102% (inactive) | 97% (inactive) | 103% (inactive) | 73.9% | 330% (inactive) | 2.93% (inactive) | 103% (inactive) | -1% (inactive) | 2.78% (inactive) | 2.85% (inactive) | 0.81% (inactive) | 105% (inactive) | 0.235 (inactive) | 2% (inactive) | -13.3% (inactive)
9 | COc1cccc(N2C(=O)CC(c3c[nH]c4ccccc34)C2=O)c1 (stereo not drawn) | 108% (inactive) | 103% (inactive) | 110% (inactive) | 106% (inactive) | 97.1% (inactive) | 61.9% | 159% (inactive) | -42.6% (inactive) | 95.3% (inactive) | 1% (inactive) | 12% (inactive) | 10% (inactive) | -0.64% (inactive) | 105% (inactive) | 0 (inactive) | -26% (inactive) | -13.3% (inactive)
